ST2 IL33 inh – blocks human ST2 binding to IL-33; inhibition, % for hits at 17 µM; actives 2.3% (n = 78,000); AlphaLISA ST2-Fc/biotin-IL-33 interaction, 1 h; in the data active means inhibition above about 30%
Target sequence (Q01638 whole entry, looked up): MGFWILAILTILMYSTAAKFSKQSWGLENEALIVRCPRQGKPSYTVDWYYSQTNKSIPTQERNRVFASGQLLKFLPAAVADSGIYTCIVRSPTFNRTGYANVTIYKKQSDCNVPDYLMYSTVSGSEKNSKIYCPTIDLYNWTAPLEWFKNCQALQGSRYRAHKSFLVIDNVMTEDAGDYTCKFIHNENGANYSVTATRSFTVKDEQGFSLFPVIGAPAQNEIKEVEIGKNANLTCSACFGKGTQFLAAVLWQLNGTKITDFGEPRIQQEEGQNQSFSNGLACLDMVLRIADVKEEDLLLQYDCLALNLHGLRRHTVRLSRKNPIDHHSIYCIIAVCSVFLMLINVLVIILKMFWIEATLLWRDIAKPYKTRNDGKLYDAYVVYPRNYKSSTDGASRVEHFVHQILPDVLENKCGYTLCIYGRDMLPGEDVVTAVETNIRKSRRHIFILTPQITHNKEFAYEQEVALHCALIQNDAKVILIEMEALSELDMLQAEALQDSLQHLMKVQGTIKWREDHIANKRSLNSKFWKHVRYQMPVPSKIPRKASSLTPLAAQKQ
Each line names hits and unclear results; the compound was inactive in the other large screens; ! = not active in a repeat. Shown is part of a subset that was picked to be rich in hits.

Cc1ccc2[nH]c(C)c(CN3CCCCC3)c(=O)c2c1	none
CC(=O)N(C1=C(N(C)C)C(=O)c2ccccc2C1=O)c1cccc(Cl)c1	ST2 IL33 inh 31.0%
O=C(Nc1nc2ccc(Cl)cc2s1)c1ccccc1[N+](=O)[O-]	none
CN(C)CCC1CN(C(=O)c2[nH]cnc2-c2ccccc2)CCO1 (centres undefined)	none
CC(Nc1ccc(Cl)cc1N)c1ccccc1 (centres undefined)	ST2 IL33 inh 57%
COc1cc2[nH]c(=O)n(CCCC(=O)N3CCN(c4ncccn4)CC3)c(=O)c2cc1OC	none
O=C1N/C(=C\c2ccc(Cl)cc2)C(=O)N1Cc1ccc(Cl)cc1	none
COc1ccc(CC(=O)Nc2cccc(Cl)c2)cc1	none
CCOc1ccc(N(C(C)C(=O)NCc2ccco2)S(C)(=O)=O)cc1 (centres undefined)	none
COc1cc(CN2CCCCCC2)c([N+](=O)[O-])cc1OC	none
CCOc1ccc(C2Nc3cccc4cccc(c34)N2)cc1	ST2 IL33 inh 36%
Cc1ccc(F)c(-c2ncccc2C(=O)N2CCCC2)c1	none
COc1cc(-c2ncnn2-c2sc3c(c2C#N)CCCCC3)cc(OC)c1OC	none
Cc1cccn2c(=O)c3cc(C(=O)N(CCc4ccccc4)Cc4ccccc4)n(C)c3nc12	none
Cc1c(C(=O)NCc2ccc3c(c2)OCO3)sc2ncn(C)c(=O)c12	none
O=C(Cn1cnc2ccccc21)N1CCCC(Nc2ccc3c(c2)OCCO3)C1 (centres undefined)	none
Cc1c(-c2ccccc2)sc(N)c1C#N	ST2 IL33 inh 33.0%
COc1cc([N+](=O)[O-])cc(CN2CCN(c3ccccc3F)CC2)c1O	none
Cc1ccccc1NC(=O)C(=O)NC1CCCN(C(=O)c2ccco2)C1 (centres undefined)	none
COc1ccc(OC)c(NS(=O)(=O)c2ccc(NS(=O)(=O)c3ccc(C)cc3)cc2)c1	none
O=[N+]([O-])c1ccc(CSc2nc3ccccc3o2)cc1	ST2 IL33 inh 35.0%
Cc1ccc(CN(c2ccc(C(=O)Nc3ccccc3F)cc2)S(C)(=O)=O)cc1	none
O=C1C=C(Nc2cccc(C(F)(F)F)c2)C(=O)c2ccccc21	ST2 IL33 inh 31%
COc1ccc(CCn2cnc3sc4c(c3c2=N)CCCC4)cc1OC	none
COCCNC(=O)c1cc2cc3cc(OC)ccc3nc2s1	none
CCN(C(=O)c1cc2cc3ccc(OC)cc3nc2s1)c1cc(OC)ccc1OC	ST2 IL33 inh 31%
CN1CC2(CCCN(C(=O)c3cnc4cccnn34)C2)OC1=O (centres undefined)	none
Cc1cc(-c2cc(N)nc3[nH]ccc23)cnc1N	none
CCN(CC)CCNC(=O)c1ccc(CS(=O)(=O)c2c(Cl)cccc2Cl)o1	none
Cc1ccc(O)c(N=Cc2cc(Cl)cc(Cl)c2O)c1	none
COc1ccccc1C1C=C(Nc2ccc(C)cc2)C(=O)N1c1ccc(C)cc1 (centres undefined)	none
COc1cccc(C2C3=C(CC(C)(C)CC3=O)Nc3nc(SCc4ccccc4)[nH]c(=O)c32)c1 (centres undefined)	none
Cc1nc2ccc(N(C)C)cc2s1	ST2 IL33 inh 33%
O=S(=O)(c1ccc(-c2ccccc2)cc1)N1CCSC1c1ccccc1 (centres undefined)	none
Cc1nnc(Nc2cccc(C(F)(F)F)c2)[nH]c1=O	none
O=C(O)c1cccc(NC(=O)c2cccc(C(=O)Nc3cccc(C(=O)O)c3)c2)c1	none
CCCN1C(=O)S/C(=C\c2c(NCCOC)nc3ccccn3c2=O)C1=O	none
COc1cc(/C=C2/SC(=Nc3ccccc3)NC2=O)ccc1OCC#N	ST2 IL33 inh 32.0%
Nc1c(C(=O)Nc2ccc(Cl)cc2Cl)nnn1Cc1ccc(F)cc1	none
CCN1CCN(C(=O)CSc2c3c(nc4ccc(Cl)cc24)CCCC3)CC1	none
COc1ccc(N=Cc2ccc(OCc3ccccc3)cc2)cc1OC	ST2 IL33 inh 33%
CCOC(=O)C1(CC2CCCCO2)CCN(C(=O)C#Cc2ccccc2)CC1 (centres undefined)	none
O=C(NCCCN1CCOCC1)c1cc(=O)[nH]c2ccc(S(=O)(=O)N3CCCCC3)cc12	none
Cc1c(C=O)c2ccccc2n1CC(=O)N1CCCc2ccccc21	none
Cc1ccc(N=Cc2nc(-c3ccccc3)oc2O)c(Br)c1	none
COc1ccc(-c2nnc(N)o2)cc1	none
COc1cc(C(=O)N2CCN=C2SCc2cc(C)ccc2C)cc(OC)c1OC	none
Nc1nnc(-c2ccccc2)o1	none
CC(C)(C)CC(=O)N[C@@H]1C=C(C(=O)NCCC(N)=O)C[C@@H](O)[C@@H]1O	ST2 IL33 inh 83.0%
CC(C)Oc1ccc2c(=O)c(-c3ccccc3F)coc2c1	none
O=C(CCc1ccccc1)Nc1ccc(F)c(F)c1	none
CN(C)c1ccc(/C=C2\N=C(c3ccc([N+](=O)[O-])cc3)OC2=O)cc1	none
Cc1ccc(Cn2c(CCNC(=O)Nc3ccccc3Cl)nc3cccnc32)cc1	ST2 IL33 inh 36%
O=C1CN(C(=O)c2nn(Cc3ccccc3)c3c2CN(C(=O)CCc2cccs2)CC3)CCN1	none
O=C(Cc1ccccc1[N+](=O)[O-])N1CCN(c2ccccn2)CC1	none
COc1ccc(Nc2c(-c3ccco3)nc3ccc(Br)cn23)cc1	none
O=C(Nc1ccccc1C(=O)O)c1ccc2c(c1)C(=O)N(c1ccccn1)C2=O	none
COC(=O)[C@H](Cc1ccc(OC)cc1)NC(=O)[C@@H]1CN(C(=O)c2cccc(F)c2)CCN1S(C)(=O)=O	none
COc1ccc([N+](=O)[O-])cc1NC(=O)c1cc2cc3ccc(C)cc3nc2s1	ST2 IL33 inh 46.0%
Cc1ccc(Cn2cc(CCC(=O)O)c3ccccc32)cc1	none
CC1=Nc2ccccc2N=C(C)C1	none
N#C/C(=C/c1ccc(Br)cc1)c1nc(-c2cccs2)cs1	ST2 IL33 inh 40.0%
CCCCNC(=O)c1cc2cc3cc(OC)ccc3nc2s1	none
COc1cc2c(cc1OC)C(C(=O)N(C)Cc1ccccc1)C(c1cccs1)N(C)C2=O (centres undefined)	none
Fc1ccc(CN2CC[C@H](c3nnc(-c4ccccc4)o3)C2)cc1F	none
CS(=O)(=O)c1ccc(CN2C[C@H](O)C[C@H]2c2nc(-c3ccc(C(F)(F)F)cc3)no2)cc1	none
O=C(CCC1CCN(C(=O)c2ccccc2F)CC1)NCc1cccc(C(F)(F)F)c1	none
COc1ccccc1CN1CCSCC1	none
Cc1nc(CCNC(=O)c2cn(CC3COc4ccccc4O3)nn2)sc1C (centres undefined)	none
O=S(=O)(NC1CCCCC1Sc1ccccn1)c1ccccc1 (centres undefined)	none
Clc1cccc(CN2CCOCC2)c1Cl	none
COCC(=O)N[C@H]1C[C@H]2C(=O)NC[C@@H](CCC(=O)N3CCN(c4ccccn4)CC3)N2C1	ST2 IL33 inh 51%
Cc1nc2cc(CCO)ccc2s1	none
O=C(NCC1OCCc2ccccc21)C(=O)N1CCCC1 (centres undefined)	none
O=C(CSc1c2c(nc3cc(Cl)ccc13)CCCC2)Nc1ccc2c(c1)OCCO2	none
COc1ccc(OC)c(/C=C2\SC(c3ccccc3)=NC2=O)c1	ST2 IL33 inh 51%
COc1cc2c(cc1OC)CN(C1CCCN(Cc3nc(C(C)C)cs3)C1)CC2 (centres undefined)	none
CC1=C(C(=O)OCCc2ccccc2)C(c2cccs2)NC(=O)N1C (centres undefined)	none
Cc1c(N=Cc2cc(Br)cc(Br)c2O)c(=O)n(-c2ccccc2)n1C	none
Cc1ccc(C(O)=C2C(=O)C(=O)N(c3ccccn3)C2c2ccc(Cl)cc2)cc1 (centres undefined)	none
CCC(C)NC(=O)C(C)N1C(=O)COc2ccc(C)cc21 (centres undefined)	none
CC1=CCC2CC1C(c1ccc(N(C)C)cc1)OC2(C)C (centres undefined)	ST2 IL33 inh 60%
CN(C(=O)N1CCN(C(=O)N(C)c2ccccc2)CC1)c1ccccc1	none

Compound activity (PubChem BioAssay)
